Each structure is given as a SMILES string. The panel holds about 83,000 compounds, 20% with a hit somewhere; the sample as a whole holds those more often.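 Step 1: grow cells in 96-well plates. Step 2: add test compound at a single concentration. Step 3: incubate 48 h. Step 4: record percent growth.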 Values without a mark were called inactive. Calls of active or inactive are those of the source. Rule for the calls: active = growth percent below 10; inactive = the rest.

The record followed here is PubChem BioAssay (NCI).

Test systems include SK-MEL-2 melanoma; EKVX NSCLC; SN12C renal; UO-31 renal; ACHN renal; CAKI-1 renal; A498 renal; MOLT-4 leukemia; SR leukemia; RPMI-8226 leukemia; OVCAR-8 ovarian; OVCAR-5 ovarian; OVCAR-4 ovarian; SK-OV-3 ovarian; IGROV1 ovarian; OVCAR-3 ovarian; HS 578T breast; NCI/ADR-RES ovarian; TK-10 renal; CCRF-CEM leukemia.
Assay in all cases: NCI-60 one-dose screen, 48 h (100 = growth as untreated, 0 = no growth, -100 = all killed)
Holding throughout (details): 10 µM

For `CS(=O)(=O)c1nccc(-c2c(-c3cccc(OCc4ccccc4)c3)nc3sccn23)n1`, the growth was 103% in the assay on SK-MEL-2 melanoma; 92.5% in the assay with EKVX NSCLC; 76.2% in the assay on SN12C renal; 3.7% (active) with UO-31 renal; 95.9% in the assay on ACHN renal; 44.2% with CAKI-1 renal. The growth in the assay on A498 renal is 72.5%; with MOLT-4 leukemia, 26.5%; in the assay with SR leukemia it was 37.9%; with RPMI-8226 leukemia, 81.6%; in the assay on OVCAR-8 ovarian, 92.7%; in the assay on OVCAR-5 ovarian, 89.2%. The growth in the assay on OVCAR-4 ovarian is 73.8%; in the assay with SK-OV-3 ovarian, 72.8%; with IGROV1 ovarian, 58.4%; in the assay with OVCAR-3 ovarian, 89.4%; in the assay on HS 578T breast, 79.1%; in the assay on NCI/ADR-RES ovarian, 90.7%.

For the compound `OCCn1cccn1`, the growth is 118% in the assay on SK-MEL-2 melanoma; 105% in the assay on EKVX NSCLC; 104% in the assay with SN12C renal; 107% in the assay on TK-10 renal; 103% in the assay with ACHN renal; 86.4% in the assay on CAKI-1 renal. Moreover, the growth was 94.2% with A498 renal; 99.7% in the assay on CCRF-CEM leukemia; 95.7% in the assay with MOLT-4 leukemia; 101% in the assay with SR leukemia; 98.2% in the assay with RPMI-8226 leukemia; 116% with OVCAR-8 ovarian. Further, the growth in the assay on OVCAR-5 ovarian is 107%; in the assay with OVCAR-4 ovarian it was 117%; in the assay on SK-OV-3 ovarian, 104%; in the assay on OVCAR-3 ovarian it was 104%; in the assay on HS 578T breast, 111%; with NCI/ADR-RES ovarian, 97.5%.

With `COc1ccc(C(=O)c2cc3c(OC)c(OC)c(OC)cc3[nH]2)cc1`, the growth in the assay with SK-MEL-2 melanoma was 43.7%; in the assay on EKVX NSCLC, 98.4%; with SN12C renal, 75.1%; with UO-31 renal, 56%; with ACHN renal it was 79.4%; in the assay on CAKI-1 renal, 128%. The growth is 42.8% in the assay on CCRF-CEM leukemia; 50.2% with MOLT-4 leukemia; -47.8% (active) with SR leukemia; 31.4% in the assay on RPMI-8226 leukemia; 62.8% in the assay on OVCAR-8 ovarian; 68.4% in the assay with OVCAR-5 ovarian. For the same compound, the growth in the assay with OVCAR-4 ovarian was 62.7%; in the assay on SK-OV-3 ovarian, 86.4%; in the assay on IGROV1 ovarian, 35%; with OVCAR-3 ovarian, 45.1%; in the assay on HS 578T breast, 51.8%; in the assay on NCI/ADR-RES ovarian, 18.6%.

In the case of `COc1ccccc1N1CCCSC1=Nc1ccccc1`, the growth in the assay with SK-MEL-2 melanoma was 121%; with EKVX NSCLC, 110%; in the assay on SN12C renal it was 91.6%; with UO-31 renal it was 81.2%; in the assay on ACHN renal, 114%; with A498 renal it was 99.8%. Further, the growth in the assay on CCRF-CEM leukemia was 67.6%; in the assay on MOLT-4 leukemia, 62.1%; in the assay on RPMI-8226 leukemia, 43.6%; in the assay on OVCAR-8 ovarian, 104%; in the assay with OVCAR-5 ovarian, 93.9%; with OVCAR-4 ovarian it was 151%. Also, the growth in the assay with SK-OV-3 ovarian was 113%; in the assay with OVCAR-3 ovarian it was 94.1%; in the assay on HS 578T breast, 117%; in the assay on NCI/ADR-RES ovarian, 103%.

In the case of `CN(C)CCOc1cccc(-c2nc3sccn3c2-c2ccnc(S(C)(=O)=O)n2)c1`, the growth is 117% with SK-MEL-2 melanoma; 99.5% with EKVX NSCLC; 90.5% in the assay on SN12C renal; 72.1% with UO-31 renal; 92.2% in the assay on ACHN renal; 99.5% in the assay on CAKI-1 renal. Further, the growth was 59.6% in the assay on A498 renal; 99.9% in the assay with MOLT-4 leukemia; 102% with SR leukemia; 94.7% in the assay with RPMI-8226 leukemia; 100% with OVCAR-8 ovarian; 97.3% in the assay on OVCAR-5 ovarian. The growth is 75.8% in the assay with OVCAR-4 ovarian; 96.5% in the assay with SK-OV-3 ovarian; 94.3% in the assay on IGROV1 ovarian; 93.6% with OVCAR-3 ovarian; 86.4% with HS 578T breast; 101% with NCI/ADR-RES ovarian.

Take `CCCCC/C=C/C/C=C/CCCCCCCC1=NC(C)(C)CN1C(C)C`: the growth in the assay on SK-MEL-2 melanoma is 84.6%; in the assay with EKVX NSCLC, 51.9%; with SN12C renal it was 47.9%; in the assay on UO-31 renal it was 26.2%; in the assay with ACHN renal, 32.9%; in the assay with CAKI-1 renal, 26.9%. In addition, the growth is 8.7% (active) in the assay on CCRF-CEM leukemia; 1.44% (active) in the assay on MOLT-4 leukemia; 2.99% (active) in the assay with SR leukemia; -35.7% (active) with RPMI-8226 leukemia; 28.3% with OVCAR-8 ovarian; 62.9% in the assay with OVCAR-5 ovarian. Further, the growth with OVCAR-4 ovarian is 27.2%; in the assay on SK-OV-3 ovarian, 68.1%; in the assay on IGROV1 ovarian it was 8.27% (active); with OVCAR-3 ovarian, 17.4%; in the assay on HS 578T breast, 26.7%; in the assay on NCI/ADR-RES ovarian it was 37.1%.

Take `COc1cc2cc(Oc3ccc(NC(=O)c4ccccc4)cc3)c(C)nc2cc1OC`: the growth in the assay with SK-MEL-2 melanoma was 59.5%; in the assay with EKVX NSCLC, 89.8%; in the assay with SN12C renal it was 81%; with UO-31 renal, 81.4%; in the assay on ACHN renal, 80.8%; with CAKI-1 renal, 85.3%. Further, the growth was 89% in the assay with A498 renal; 101% in the assay with CCRF-CEM leukemia; 89.9% in the assay on MOLT-4 leukemia; 70.2% in the assay on SR leukemia; 96.8% in the assay on RPMI-8226 leukemia; 22.7% in the assay with OVCAR-8 ovarian. The growth in the assay on OVCAR-5 ovarian was 112%; with OVCAR-4 ovarian, 78.9%; in the assay with SK-OV-3 ovarian, 73.4%; with IGROV1 ovarian, 91.5%; in the assay with OVCAR-3 ovarian, 83.4%; with HS 578T breast, 57.1%. The growth in the assay with NCI/ADR-RES ovarian was 81.3%.

Take `O=C(CCC(C(=O)c1ccccc1)c1ccccc1)c1ccccc1` (stereo not drawn): the growth with SK-MEL-2 melanoma is 45.4%; in the assay on EKVX NSCLC, 76.2%; in the assay on SN12C renal, 79.7%; with TK-10 renal it was 102%; with ACHN renal it was 72.2%; in the assay with CAKI-1 renal, 52%. Moreover, the growth in the assay on A498 renal was 80.6%; in the assay on CCRF-CEM leukemia, 38.2%; with MOLT-4 leukemia, 46.2%; in the assay with SR leukemia, 25.5%; in the assay with RPMI-8226 leukemia, 64.9%; with OVCAR-8 ovarian, 95.3%. The growth is 88% in the assay on OVCAR-5 ovarian; 91.2% in the assay with OVCAR-4 ovarian; 74.3% with SK-OV-3 ovarian; 79.3% in the assay on IGROV1 ovarian; 72.3% in the assay on OVCAR-3 ovarian; 80.1% in the assay on HS 578T breast. Besides, the growth with NCI/ADR-RES ovarian is 38.3%.

With `NS(=O)(=O)Oc1ccc(-c2ccc3sccc3c2)cc1`, the growth is 105% in the assay on SK-MEL-2 melanoma; 13.3% in the assay with EKVX NSCLC; 94.3% in the assay on SN12C renal; 94% in the assay with TK-10 renal; 94.1% in the assay on ACHN renal; 83.6% with CAKI-1 renal. For the same compound, the growth in the assay on A498 renal was 99.8%; in the assay on CCRF-CEM leukemia, 108%; with MOLT-4 leukemia, 97.4%; in the assay on SR leukemia, 115%; in the assay on RPMI-8226 leukemia it was 107%; in the assay on OVCAR-8 ovarian it was 102%. Besides, the growth with OVCAR-5 ovarian was 88.8%; in the assay with OVCAR-4 ovarian it was 97.3%; with SK-OV-3 ovarian, 108%; with IGROV1 ovarian, 101%; in the assay with OVCAR-3 ovarian, 106%; in the assay with HS 578T breast, 44.6%. In addition, the growth in the assay on NCI/ADR-RES ovarian is 95.3%.
